Screens from PubChem BioAssay.
Fam108B counter – counter-screen for RBBP9 inhibitors: inhibitors of mouse Fam108B. recombinant Fam108B, FP-Rh probe fluorescence polarization. inhibition, % at 9.51 µM. 300,000 compounds, 0.33% hits. AID 1947;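 active = inhibition above the screen mean inhibition plus 3 SD, computed separately per campaign, cut at about 18% in these data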;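 also: inhibitors lower polarization as less probe binds the enzyme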
SIAE primary – inhibitors of human sialic acid acetylesterase SIAE. Q9HAT2. SIAE FP-Rh probe binding, fluorescence polarization. inhibition, % at 9.66 µM. 370,000 compounds, 0.69% hits;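 active = inhibition above a cutoff: mean of compounds within the control limits plus 3 SD of those, cut at about 17% in these data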;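 also: 0% = plate median of compound wells and 100% = probe without SIAE protein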
PME-1 inh – PME-1 (human) inhibition; 320,000 compounds, 0.53% hits; recombinant PME-1, FP-Rh probe fluorescence polarization; Q9Y570; inhibition, % at 5.9 µM;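 active = inhibition above the campaign mean of all compounds plus 3 SD, cut at about 26% in these data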;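 also: competitive labeling of PME-1 active site by serine hydrolase directed probe; 0% = PME-1 with DMSO and 100% = wells lacking PME-1 enzyme; inhibitors block probe labeling so polarization falls and inhibition rises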
PAD4 inh – inhibitors of human PAD4; Q9UM07; recombinant PAD4, RCA probe fluorescence polarization; inhibition, % at 6.36 µM; 330,000 compounds, 0.41% hits;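 active = percent inhibition above a cutoff equal to the mean of all tested compounds plus 3 SD, cut at about 15% in these data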;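 also: 0% = PAD4 with RCA probe and DMSO and 100% = probe without PAD4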
Target sequence (Q9UM07 whole entry, looked up): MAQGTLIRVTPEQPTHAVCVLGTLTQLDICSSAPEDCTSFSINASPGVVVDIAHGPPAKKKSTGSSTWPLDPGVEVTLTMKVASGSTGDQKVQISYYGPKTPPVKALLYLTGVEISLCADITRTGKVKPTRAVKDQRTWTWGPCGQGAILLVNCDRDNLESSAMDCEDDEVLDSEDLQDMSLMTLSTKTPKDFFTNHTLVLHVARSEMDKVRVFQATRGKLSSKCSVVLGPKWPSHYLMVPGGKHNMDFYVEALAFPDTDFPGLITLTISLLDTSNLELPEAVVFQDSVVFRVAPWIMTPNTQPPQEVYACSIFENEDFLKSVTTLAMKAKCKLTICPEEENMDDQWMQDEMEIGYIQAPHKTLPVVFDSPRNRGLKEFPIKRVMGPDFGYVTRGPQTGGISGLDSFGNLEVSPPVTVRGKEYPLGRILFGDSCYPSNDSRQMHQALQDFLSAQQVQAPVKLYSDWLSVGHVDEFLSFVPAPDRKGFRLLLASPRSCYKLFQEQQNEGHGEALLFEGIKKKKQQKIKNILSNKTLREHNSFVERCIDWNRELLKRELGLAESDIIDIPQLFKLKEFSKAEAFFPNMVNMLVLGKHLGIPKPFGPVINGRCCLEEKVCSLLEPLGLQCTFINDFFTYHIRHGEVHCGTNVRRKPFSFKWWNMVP
TCR-CD3 inh – inhibitors of human TCR-CD3 interaction; TAMRA-labeled TCR probe fluorescence, biochemical; inhibition, % at 9.4 µM; 360,000 compounds, 0.37% hits; in the data active = inhibition above about 19%;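 also: recombinant mutant TCR 2C K166C tagged with TAMRA read by polarization; 0% = receptor in buffer alone and 100% = receptor with positive control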
PRMT1 inh – inhibitors of human PRMT1; 370,000 compounds, 1.3% hits; Q99873; AID 652257; recombinant PRMT1, activity-based probe fluorescence polarization; inhibition, % at 2.79 µM;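 active = inhibition above about 21% made by adding two undisclosed values, limit read from the data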
SIAE confirm – confirmation of human SIAE inhibitors | AID 1117263 | 2,300 compounds, 13% hits | inhibition, % at 9.66 µM | SIAE FP-Rh activity-based probe, fluorescence polarization | shares compounds with SIAE primary;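 active = mean inhibition of the replicates above the hit cutoff set in the primary screen, cut at about 17% in these data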;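 also: 0% = SIAE with DMSO and probe and 100% = probe without SIAE; inhibitors lower polarization as more probe stays unbound to SIAE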
Numbers without * were called inactive; nt = not tested or not shown. Shown are actives, neighbours in structure and some others; about 2.6% of the full set was active somewhere.

SMILES	Fam108B counter	SIAE primary	PME-1 inh	PAD4 inh	TCR-CD3 inh	PRMT1 inh	SIAE confirm
Cc1ccc(S(=O)(=O)NCCCN(C)C)cc1	2.3	19.1*	4.9	2.5	3.2	-0.8	0.1
CCCN(CCC)C(=O)c1c(NC(=O)CC)sc2c1CCCCC2	3.4	22.0*	0.9	-3.1	6.2	0.4	-5.3
Oc1ccc(Nc2ccnc3cc(Cl)ccc23)cc1	3.4	1.6	-0.9	-1.6	-2.9	1.2	nt
COCCCNC(=O)C[C@H]1C[C@@]2(C(=O)OC)C(=C[C@H](COCc3ccccc3)O[C@@H]2C)N(CCc2ccc(OC)c(OC)c2)C1=O	nt	-3.2	nt	nt	nt	2.0	nt
COc1ccc(CNC(=O)C2CSC(=O)C2)cc1 (centres undefined)	7.1	20.2*	0.7	-6.2	2.0	5.7	-1.5
COc1cc(C(=O)Nc2scc(-c3ccc(C)cc3)c2C(=O)O)cc(OC)c1OC	-1.6	40.7*	-6.1	-5.7	4.9	-1.2	34.7*
CCCC1CCC2(CC1)CCC2OC(=S)Nc1ccc(Br)cc1 (centres undefined)	nt	1.2	nt	nt	nt	-1.4	nt
N#CCC[C@H]1CC[C@]2(CCCN(c3ccccc3)C2)O1	nt	5.0	nt	nt	nt	-1.8	nt
N#Cc1ccc2ccn(CC(=O)NC3CCCCC3)c2c1	0.7	-4.7	-5.3	-0.9	-6.2	-0.9	nt
O=C(CSc1nc2ccc(Cl)cc2[nH]1)Nc1ccc2[nH]c(=O)[nH]c2c1	5.6	17.9*	-14.5	-6.1	-7.7	5.1	2.5
Cc1nc2sc(C(c3ccccc3)N3CCN(C(=O)c4ccco4)CC3)c(O)n2n1 (centres undefined)	-5.2	-1.1	0.3	0.1	0.4	-0.4	nt
Cc1c(N/N=C(\C#N)C(=O)c2ccc(Cl)cc2)c(=O)n(-c2ccccc2)n1C	-2.3	18.2*	3.7	0.7	-4.1	-3.5	4.1
CCOC(=O)C1CN(S(C)(=O)=O)c2cc(CC(=O)OC)ccc2O1 (centres undefined)	-3.2	28.6*	-0.9	-3.4	5.5	-0.5	5.3
S=C(NCC1CCCO1)Nc1ccccc1 (centres undefined)	-0.8	21.1*	-4.0	-7.0	4.2	2.4	0.2
Clc1ccc(N2CCCCCC2)nn1	-1.8	18.5*	0.3	-2.1	-2.0	-1.4	-7.1
CC(=O)Nc1ccc(S(=O)(=O)NC2=C(N3CCN(c4ccc(F)cc4)CC3)C(=O)c3ccccc3C2=O)cc1	11.6	25.2*	16.4	-3.7	-0.1	-0.1	23.8*
O=C(Nc1c(-c2ccc(F)c(F)c2)nc2ncccn12)C1CC1	nt	-1.9	nt	nt	nt	0.4	nt
Cc1ccc(N2C(=O)C3C(C2=O)N2CCCN2C3c2ccccc2)cc1C (centres undefined)	2.0	9.4	-0.8	0.9	-0.4	1.0	nt
O=C(C1CC1)N1CCN(c2ccc(O)cc2)CC1	2.4	18.9*	-1.6	-3.7	1.3	7.2	4.0
O=C(CCCN=C1NS(=O)(=O)c2ccccc21)OCC(=O)c1ccccc1	6.5	-5.1	-1.8	0.1	-1.8	1.6	nt
COc1ccc(CCC(=O)N2CCCC(Nc3ccc(C)c(C)c3)C2)cc1OC (centres undefined)	0.6	17.3*	4.1	-2.1	-2.1	-2.8	4.8
CC(=O)c1ccc(N2CCN(C(=O)C3CCC3)CC2)cc1	-0.8	10.5	2.2	2.1	-5.1	-0.9	nt
